{"source": "the supplement of paper PMC8728848", "assay_in_all_cases": "glycan array binding signal (z-score within array); higher = stronger binding", "conditions_in_all_cases": "glycan notation: IUPAC condensed, linker removed; mutation: N130D", "key": {"[1]": {"molecular_target": "Fuc(a1-2)Gal(b1-3)[Fuc(a1-4)]GlcNAc", "summary_of_the_method": "(§1)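 From the Consortium for Functional Glycomics database, 3228 arrays were curated, keeping only those whose protein sequence was available. Binding is given as a within-array Z-score averaged across arrays sharing a protein sequence and across linkers. Negative Z-scores can be read as non-binding.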"}, "[2]": {"molecular_target": "Fuc(a1-2)Gal(b1-4)GlcNAc(b1-2)Man(a1-3)[Fuc(a1-2)Gal(b1-4)GlcNAc(b1-2)Man(a1-6)]Man(b1-4)GlcNAc(b1-4)[Fuc(a1-6)]GlcNAc", "summary_of_the_method": "as §1"}, "[3]": {"molecular_target": "Fuc(a1-2)Gal(b1-4)GlcNAc(b1-3)Gal(b1-4)GlcNAc(b1-3)Gal(b1-4)GlcNAc", "summary_of_the_method": "as §1"}, "[4]": {"molecular_target": "Fuc(a1-2)[Gal(a1-3)]Gal(b1-3)GlcNAc(b1-3)GalNAc", "summary_of_the_method": "as §1"}, "[5]": {"molecular_target": "Fuc(a1-2)[Gal(a1-3)]Gal(b1-4)GlcNAc(b1-3)GalNAc", "summary_of_the_method": "as §1"}, "[6]": {"molecular_target": "Fuc(a1-2)[Gal(a1-3)]Gal(b1-4)[Fuc(a1-3)]GlcNAc(b1-3)GalNAc", "summary_of_the_method": "as §1"}, "[7]": {"molecular_target": "Fuc(a1-2)[GalNAc(a1-3)]Gal(b1-4)GlcNAc(b1-6)GalNAc", "summary_of_the_method": "as §1"}, "[8]": {"molecular_target": "Fuc(a1-3)[Gal(b1-4)]GlcNAc6S", "summary_of_the_method": "as §1"}, "Fuc(b1-3)GlcNAc": {"molecular_target": "Fuc(b1-3)GlcNAc", "summary_of_the_method": "as §1"}, "[9]": {"molecular_target": "Gal(a1-4)Gal(b1-4)GlcNAc(b1-3)Gal(b1-4)Glc", "summary_of_the_method": "as §1"}, "[10]": {"molecular_target": "Gal(b1-3)[Fuc(a1-4)]GlcNAc(b1-3)Gal(b1-4)[Fuc(a1-3)]GlcNAc", "summary_of_the_method": "as §1"}, "[11]": {"molecular_target": "Gal(b1-3)[Fuc(a1-4)]GlcNAc(b1-6)GalNAc", "summary_of_the_method": "as §1"}, "Gal(b1-4)GlcNAc(b1-2)Man": {"molecular_target": "Gal(b1-4)GlcNAc(b1-2)Man", "summary_of_the_method": "as §1"}, "[12]": {"molecular_target": "Gal(b1-4)GlcNAc(b1-2)Man(a1-6)[GlcNAc(b1-2)Man(a1-3)]Man(b1-4)GlcNAc(b1-4)GlcNAc", "summary_of_the_method": "as §1"}, "[13]": {"molecular_target": "Gal(b1-4)GlcNAc(b1-3)Gal(b1-4)GlcNAc(b1-3)Gal(b1-4)GlcNAc(b1-2)Man(a1-3)[Gal(b1-4)GlcNAc(b1-3)Gal(b1-4)GlcNAc(b1-3)Gal(b1-4)GlcNAc(b1-2)Man(a1-6)]Man(b1-4)GlcNAc(b1-4)GlcNAc", "summary_of_the_method": "as §1"}, "[14]": {"molecular_target": "Gal(b1-4)GlcNAc(b1-3)Gal(b1-4)GlcNAc(b1-3)Gal(b1-4)GlcNAc(b1-3)Gal(b1-4)GlcNAc(b1-3)Gal(b1-4)GlcNAc(b1-2)[Gal(b1-4)GlcNAc(b1-3)Gal(b1-4)GlcNAc(b1-3)Gal(b1-4)GlcNAc(b1-3)Gal(b1-4)GlcNAc(b1-3)Gal(b1-4)GlcNAc(b1-6)]Man(a1-6)[Gal(b1-4)GlcNAc(b1-3)Gal(b1-4)GlcNAc(b1-3)Gal(b1-4)GlcNAc(b1-3)Gal(b1-4)GlcNAc(b1-3)Gal(b1-4)GlcNAc(b1-2)Man(a1-3)]Man(b1-4)GlcNAc(b1-4)[Fuc(a1-6)]GlcNAc", "summary_of_the_method": "as §1"}, "[15]": {"molecular_target": "Gal(b1-4)GlcNAc(b1-3)Gal(b1-4)GlcNAc(b1-3)[Gal(b1-4)GlcNAc(b1-3)Gal(b1-4)GlcNAc(b1-6)]GalNAc", "summary_of_the_method": "as §1"}, "[16]": {"molecular_target": "Gal3S(b1-4)[Fuc(a1-3)]GlcNAc", "summary_of_the_method": "as §1"}, "Gal6S(b1-3)GlcNAc6S": {"molecular_target": "Gal6S(b1-3)GlcNAc6S", "summary_of_the_method": "as §1"}, "[17]": {"molecular_target": "GalNAc(a1-3)GalNAc(b1-3)Gal(a1-4)Gal(b1-4)GlcNAc", "summary_of_the_method": "as §1"}, "GalNAc(b1-3)GlcNAc": {"molecular_target": "GalNAc(b1-3)GlcNAc", "summary_of_the_method": "as §1"}, "GalNAc3S(b1-4)GlcNAc3S": {"molecular_target": "GalNAc3S(b1-4)GlcNAc3S", "summary_of_the_method": "as §1"}, "[18]": {"molecular_target": "GlcNAc(a1-4)Gal(b1-4)GlcNAc(b1-3)Gal(b1-4)GlcNAc", "summary_of_the_method": "as §1"}, "[19]": {"molecular_target": "GlcNAc(b1-3)[GlcNAc(b1-4)][GlcNAc(b1-6)]GlcNAc", "summary_of_the_method": "as §1"}, "[20]": {"molecular_target": "Man(a1-2)Man(a1-2)Man(a1-3)Man", "summary_of_the_method": "as §1"}, "[21]": {"molecular_target": "Man(a1-2)Man(a1-6)[Man(a1-3)]Man(a1-6)[Man(a1-2)Man(a1-2)Man(a1-3)]Man", "summary_of_the_method": "as §1"}, "[22]": {"molecular_target": "Neu5Ac(a2-3)Gal(b1-3)GlcNAc(b1-6)GalNAc", "summary_of_the_method": "as §1"}, "Neu5Ac(a2-3)Gal(b1-4)Glc": {"molecular_target": "Neu5Ac(a2-3)Gal(b1-4)Glc", "summary_of_the_method": "as §1"}, "[23]": {"molecular_target": "Neu5Ac(a2-3)Gal(b1-4)GlcNAc(b1-2)Man", "summary_of_the_method": "as §1"}, "[24]": {"molecular_target": "Neu5Ac(a2-3)Gal(b1-4)GlcNAc(b1-2)[Neu5Ac(a2-3)Gal(b1-4)GlcNAc(b1-6)]Man(a1-6)[Neu5Ac(a2-3)Gal(b1-4)GlcNAc(b1-2)Man(a1-3)][GlcNAc(b1-4)]Man(b1-4)GlcNAc(b1-4)GlcNAc", "summary_of_the_method": "as §1"}, "[25]": {"molecular_target": "Neu5Ac(a2-3)Gal(b1-4)GlcNAc(b1-3)Gal(b1-3)GlcNAc", "summary_of_the_method": "as §1"}, "[26]": {"molecular_target": "Neu5Ac(a2-3)Gal(b1-4)GlcNAc(b1-6)GalNAc", "summary_of_the_method": "as §1"}, "[27]": {"molecular_target": "Neu5Ac(a2-3)Gal(b1-4)[Fuc(a1-3)]GlcNAc(b1-3)GalNAc", "summary_of_the_method": "as §1"}, "[28]": {"molecular_target": "Neu5Ac(a2-6)Gal(b1-4)GlcNAc(b1-2)Man(a1-3)[GlcNAc(b1-4)][Neu5Ac(a2-6)Gal(b1-4)GlcNAc(b1-2)Man(a1-6)]Man(b1-4)GlcNAc(b1-4)GlcNAc", "summary_of_the_method": "as §1"}, "[29]": {"molecular_target": "Neu5Ac(a2-6)Gal(b1-4)GlcNAc(b1-2)Man(a1-6)Man(b1-4)GlcNAc(b1-4)GlcNAc", "summary_of_the_method": "as §1"}, "[30]": {"molecular_target": "Neu5Ac(a2-6)Gal(b1-4)GlcNAc(b1-3)Gal(b1-4)GlcNAc(b1-2)Man(a1-3)[Neu5Ac(a2-6)Gal(b1-4)GlcNAc(b1-3)Gal(b1-4)GlcNAc(b1-2)Man(a1-6)]GalNAc", "summary_of_the_method": "as §1"}, "[31]": {"molecular_target": "Neu5Ac(a2-6)Gal(b1-4)GlcNAc(b1-6)GalNAc", "summary_of_the_method": "as §1"}, "[32]": {"molecular_target": "Neu5Ac(a2-6)Gal(b1-4)GlcNAc(b1-6)[Gal(b1-3)]GalNAc", "summary_of_the_method": "as §1"}, "[33]": {"molecular_target": "Neu5Ac(a2-8)Neu5Ac(a2-3)Gal(b1-4)Glc", "summary_of_the_method": "as §1"}, "[34]": {"molecular_target": "Neu5Ac9Ac(a2-3)Gal(b1-4)GlcNAc", "summary_of_the_method": "as §1"}}, "note": "This is one part of a sample in which the strongest signals are shown more often than they occur.", "data": [{"binder": "Pwp5 DD (Candida glabrata) (protein) MGSSHHHHHHSSGLVPRGSHMASANPVPLTNVCYFPEEYPRQAGFRAITAGLASTILQGSVDELLNYSGLSSLTTQQTTTTTPNFQLPTLPLPTNVYGLTVVPLYLLVQLQGYFVPPVSGQYTFSLENTDDAAIIFFGNPSAFPCGDLSAWPQASADDITVTDGTFPSRTLFLKAGVAYPMRISYYNSLGSGNLAVSFTDPGGTKRTNWNGYIWRYNSCSTCTYT", "values": [{"measurement": "glycan array binding signal (z-score)", "setting": "[1]", "result": 0.621}, {"measurement": "glycan array binding signal (z-score)", "setting": "[2]", "result": 2.89}, {"measurement": "glycan array binding signal (z-score)", "setting": "[3]", "result": -1.56}, {"measurement": "glycan array binding signal (z-score)", "setting": "[4]", "result": -0.233}, {"measurement": "glycan array binding signal (z-score)", "setting": "[5]", "result": 0.126}, {"measurement": "glycan array binding signal (z-score)", "setting": "[6]", "result": -0.895}, {"measurement": "glycan array binding signal (z-score)", "setting": "[7]", "result": -0.759}, {"measurement": "glycan array binding signal (z-score)", "setting": "[8]", "result": -0.328}, {"measurement": "glycan array binding signal (z-score)", "setting": "Fuc(b1-3)GlcNAc", "result": -0.571}, {"measurement": "glycan array binding signal (z-score)", "setting": "[9]", "result": 0.021}, {"measurement": "glycan array binding signal (z-score)", "setting": "[10]", "result": -0.574}, {"measurement": "glycan array binding signal (z-score)", "setting": "[11]", "result": 4.76}, {"measurement": "glycan array binding signal (z-score)", "setting": "Gal(b1-4)GlcNAc(b1-2)Man", "result": -0.513}, {"measurement": "glycan array binding signal (z-score)", "setting": "[12]", "result": 3.33}, {"measurement": "glycan array binding signal (z-score)", "setting": "[13]", "result": 3.2}, {"measurement": "glycan array binding signal (z-score)", "setting": "[14]", "result": 3.61}, {"measurement": "glycan array binding signal (z-score)", "setting": "[15]", "result": -0.447}, {"measurement": "glycan array binding signal (z-score)", "setting": "[16]", "result": -0.734}, {"measurement": "glycan array binding signal (z-score)", "setting": "Gal6S(b1-3)GlcNAc6S", "result": 2.71}, {"measurement": "glycan array binding signal (z-score)", "setting": "[17]", "result": 1.09}, {"measurement": "glycan array binding signal (z-score)", "setting": "GalNAc(b1-3)GlcNAc", "result": -0.687}, {"measurement": "glycan array binding signal (z-score)", "setting": "GalNAc3S(b1-4)GlcNAc3S", "result": 3.21}, {"measurement": "glycan array binding signal (z-score)", "setting": "[18]", "result": 0.377}, {"measurement": "glycan array binding signal (z-score)", "setting": "[19]", "result": -0.559}, {"measurement": "glycan array binding signal (z-score)", "setting": "[20]", "result": -0.413}, {"measurement": "glycan array binding signal (z-score)", "setting": "[21]", "result": -0.259}, {"measurement": "glycan array binding signal (z-score)", "setting": "[22]", "result": 0.895}, {"measurement": "glycan array binding signal (z-score)", "setting": "Neu5Ac(a2-3)Gal(b1-4)Glc", "result": -0.436}, {"measurement": "glycan array binding signal (z-score)", "setting": "[23]", "result": 2.67}, {"measurement": "glycan array binding signal (z-score)", "setting": "[24]", "result": 11.6}, {"measurement": "glycan array binding signal (z-score)", "setting": "[25]", "result": -0.723}, {"measurement": "glycan array binding signal (z-score)", "setting": "[26]", "result": 0.366}, {"measurement": "glycan array binding signal (z-score)", "setting": "[27]", "result": 3.63}, {"measurement": "glycan array binding signal (z-score)", "setting": "[28]", "result": 3.92}, {"measurement": "glycan array binding signal (z-score)", "setting": "[29]", "result": 0.32}, {"measurement": "glycan array binding signal (z-score)", "setting": "[30]", "result": 0.149}, {"measurement": "glycan array binding signal (z-score)", "setting": "[31]", "result": 0.08}, {"measurement": "glycan array binding signal (z-score)", "setting": "[32]", "result": -0.062}, {"measurement": "glycan array binding signal (z-score)", "setting": "[33]", "result": -0.613}, {"measurement": "glycan array binding signal (z-score)", "setting": "[34]", "result": -0.213}]}]}
